# Bioassay records from PubChem BioAssay.
# Shown are actives, neighbours in structure and some others; about 2.4% of the full set was active somewhere.
# POLB inh: blocks human DNA polymerase beta activity. Pol beta primer extension/strand displacement, fluorescence kinetic. Potency, µM (top dose mostly 114 µM), without a hit: at the top dose activity change, negative = inhibition, most hits filed as inhibitors. 340,000 compounds, 1.3% hits. AID 485314; note: % is set by controls: 0 for no effect and ±100 for the full control effect
#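 Homogeneous kinetic assay of primer extension and strand displacement by 10 nM Pol beta, preincubated 15 min at room temperature with compound before 50 nM substrate (final) was added. Read at 0 and 10 min; four-parameter Hill fit.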
# Pol kappa inh: blocks human DNA polymerase kappa activity | Potency, µM (titrated, usually from 107 µM), for the others: top-dose activity, negative = inhibition, hits mostly inhibitors | Q9UBT6 | AID 588579 | purified Pol kappa, fluorescent DNA synthesis assay, 10 min | 400,000 compounds, 0.53% hits; note: % is set by controls: 0 for no effect and ±100 for the full control effect
#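 10 nM Pol kappa preincubated 15 min at room temperature with compounds, then reaction started with substrate at 50 nM final. Fluorescence read kinetically at 0 and 10 min; buffer-only wells served as negative control.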
# Pol iota inh: inhibitors of human DNA polymerase iota | Pol iota fluorescent replication assay, 10 min | Potency, µM (doses to about 115 µM), without a hit: at the highest dose activity, negative = inhibition, hits mostly inhibitors | 390,000 compounds, 1% hits | AID 588590
#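 Fluorescent replication assay read twice, at 0 min and 10 min after adding 50 nM (final) substrate. Enzyme (10 nM) and compounds were first incubated 15 min at room temperature; enzyme-free buffer wells were negative controls.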
# FEN1 inhibitor: blocks human flap endonuclease 1; P39748; Recombinant FEN1 flap cleavage, fluorescence, 15 min; Potency, µM (doses to about 114 µM), inactives show top-dose activity change, negative = inhibition, hits mostly inhibitors; 390,000 compounds, 0.35% hits; AID 588795; note: % is set by controls: 0 for no effect and ±100 for the full control effect; nearly all actives have a fitted effect of over 65% in size
#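 Reaction started by adding substrate (50 nM final) to 10 nM enzyme after 15 min room-temperature compound preincubation. Reads at 0 and 15 min, with data normalized and fitted to a four-parameter Hill equation.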
# WRN inhibitor: WRN helicase (human) inhibition; Potency, µM (series often up to 114 µM), for the others: at the highest dose activity change, negative = inhibition, hits mostly inhibitors; 360,000 compounds, 0.46% hits; WRN helicase unwinding, fluorescent forked duplex, kinetic; AID 651768; Q14191; note: % is set by controls: 0 for no effect and ±100 for the full control effect; nearly all actives have a fitted effect of over 55% in size
#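 Fluorescence dequenching readout, ex 525 nm/em 598 nm, kinetic mode: forked duplex DNA (100 nM final) with adjacent fluorophore and quencher unwound by WRN (20 nM final) with 2 mM ATP. Compound preincubation 15 min, room temperature.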
# POLH inh: inhibitors of human DNA polymerase eta; Q9Y253; recombinant Pol eta, fluorescent DNA replication assay; Potency, µM (top dose mostly 114 µM), without a hit: at the top dose activity change, negative = inhibition, most hits filed as inhibitors; 390,000 compounds, 1.2% hits; note: % is set by controls: 0 for no effect and ±100 for the full control effect
#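 Pol eta (10 nM) was preincubated with compounds for 15 min at room temperature, after which fluorescent replication substrate (50 nM final) was added to start the reaction. Fluorescence was read kinetically at 0 and 10 min.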
# Starred values were filed as active, the others as inactive; u = inconclusive; x = no result given; ! = not confirmed by another sample; [ ] = another dose, or the depositor's remark. Calls come from the whole dose curve; as a rule, active = well fitted curve in the direction sought with a large enough effect; inconclusive = small, poorly fitted or top-dose-only effect, or another doubt; inactive = no such curve, though single readings can be large; an effect the other way counts as inactive or inconclusive. Potency is the fitted concentration of half-maximal effect.
SMILES,POLB inh,Pol kappa inh,Pol iota inh,FEN1 inhibitor,WRN inhibitor,POLH inh
Cc1ccc(OCc2ccc(C(=O)O)o2)cc1C,28.7%,-7.1%,-21.7%,16.1%,3.2%,5.1%
COc1cc2c(cc1OC)C1O[C@](c3ccsc3)(C2)Oc2cc(C)n(Cc3ccccc3)c(=O)c21,-0.5%[22.9 µM],x,x,x,x,x
CCCC[C@]12Cc3cc(C#N)ccc3C(O1)c1c(c3ccccc3oc1=O)O2,32.7%[22.9 µM],x,x,x,x,x
O=C(CNC(=O)c1ccco1)NC1CCCCCC1,x,0.9%,-19.6%,6.1%,5.5%,-1.0%
CCc1nc2ccc(C(=O)N3CCN(c4ccccc4)CC3)cc2nc1CC,2.8%,2.0%,31.5%,12.2%,3.6%,-12.5%
Oc1cc(O)cc(/C=C/c2ccc(O)c(O)c2)c1,7.94µM*,79.4µM*,15.8µM*,-20.0%,-9.1%[11.6 µM],17.8µM*!
c1ccc(-c2nn3c(Cn4nnc5ccccc54)nnc3s2)cc1,-3.5%,4.8%[60.1 µM],-16.9%,10.3%,155.8%,-12.7%
Cc1ccccc1C(=O)OCc1cc(=O)n2nc(C3CCCCC3)sc2n1,2.7%,-3.6%,28.1%,18.9%,x,-15.9%
Cc1cnc(C(=O)OCC(=O)Nc2ccc(Cl)cn2)cn1,x,2.1%,18.5%,-13.1%,0.6%,-7.0%
NN1C(=O)/C(=C\c2ccco2)SC1=S,7.94µM*,u,u,1.1%,-5.2%[11.6 µM],-24.2%
CCCn1c(NCc2ccco2)nc2c1c(=O)n(C)c(=O)n2C,22.4µM*,u,u,3.0%,-8.8%[57.1 µM],u
Cc1cc(C)c2nc(N3CCCN(C(=O)c4ccco4)CC3)c(C#N)cc2c1,39.8µM*,-20.2%,-10.5%,-21.0%,-32.0%,u
Cc1ccc(C)c(N2CCN(C(c3ccc(F)cc3)c3nnc(-c4ccccc4)o3)CC2)c1 (centres undefined),10.2%,u,89.1µM*,u,x,-7.9%
Cc1cc(C(F)(F)F)n2[nH]c(=O)c(N=Nc3ccccc3)c2n1,-19.9%,u,39.8µM*,-0.4%,0.1%[11.6 µM],12.3%
CCOc1ccc(NC(=O)N(Cc2cn(CC)c3ccccc23)C2CCCCCC2)cc1,-21.0%,-15.5%,1.2%,-18.8%,x,-15.9%
O=C(CSc1nc(-c2cccs2)nc2cc(=O)[nH]n12)Nc1cccc(C(F)(F)F)c1,u,-16.6%,u,10.0%,x,-17.3%
CN(C)c1ccc(/C=C/C(=O)c2cccc(Br)c2)cc1,u,u,79.4µM*,-12.5%,u,-18.5%
CC(=O)C1=C(O)C(=O)N(Cc2ccccc2)C1c1ccc(N(C)C)cc1 (centres undefined),17.8%,-18.1%,-13.1%,17.8µM*,-1.4%[11.6 µM],-0.3%
Cc1ccc(NC(=O)CN2C(=O)S/C(=C\c3cc(C)n(C)c3C)C2=O)cc1,3.6%,0.4%,7.8%,2.0%,-4.3%,5.6%
Cc1ccc(C(=O)CC(SCC(=O)O)c2ccc([N+](=O)[O-])cc2)cc1 (centres undefined),-7.4%,3.0%,10µM*,25.6%,-12.2%,-25.5%
CC(C)(C)OC(=O)N1CCC(c2c(C(=O)N3CCCCC3)cnn2-c2ccccc2Cl)CC1,5.8%,-2.9%,40.0%,15.4%,x,-14.8%
Cc1c(NC(=O)c2cc([N+](=O)[O-])ccc2N2CCOCC2)cccc1-c1nc2ccccc2o1,11.0%,9.4%,22.4µM*,-4.7%,x,-21.5%
C=C1C=C(C)n2ncc(C(=O)Nc3ccc(C)cn3)c2N1,x,-1.4%,u,-11.3%,x,x
C(=C/c1nccc2c1[nH]c1ccccc12)/c1ccc2c(c1)OCO2,u,-14.4%,0.8%,44.7µM*,-23.0%,-26.3%
